Experimental findings from PubChem BioAssay are described below.

The source made the active and inactive calls.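 Rule for the calls, unless noted: active = visually confirmed hit in the image check and inhibition above 20%; inconclusive = visually confirmed hit but inhibition not above 20%; inactive = no visual hit in the image check.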

A short description of experiment [1]: inhibitors of TNFa-induced NFkB p65 translocation, primary screen, imaging, HUVEC, MLSMR starter and 10KST1 sets (AID 438;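 active = inhibition above 20% together with a positive visual image hit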;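 note: compound added about 3h40 before a 20 min TNFalpha stimulation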;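 for inhibition: signal is the nuclear over cytoplasmic p65 intensity ratio per well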). The settings on record: HUVEC TNFa-induced p65 nuclear translocation; cell count: measured here: nuclei count (cytotoxicity indicator), at 2.08 µM; inhibition: at 2 µM, stronger effect = higher value, 0% TNFa-plus-vehicle, 100% no-TNFa wells.
Experiment [2] is described as follows: inhibitors of mutant huntingtin aggregation, primary screen, imaging, exon1htt(103Q)mCFP cells, high-content imaging (AID 483;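 active = visual image review flags a hit and inhibition of aggregation exceeds 20%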;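 note: compound exposure lasted 3 days before fixation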;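 for nuclei count: percent of the per-plate median nuclei count of sample wells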). The settings on record: exon1htt(103Q)mCFP cell line, aggregate imaging, at 2 µM; inhibition of aggregation: stronger effect = higher value; nuclei count: measured here: cell count, toxicity.
A short description of experiment [3]: inhibitors of E-selectin induction by TNFa, primary screen, imaging, HUVEC, immunofluorescence, MLSMR starter and 10KST1 sets (AID 487).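 For inhibition: signal is fraction of cell area covered by stained E-selectin grains.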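 For nuclei count: 100% = median nuclei count of all wells on the same plate.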 The settings on record: HUVEC TNFalpha-induced E-selectin immunofluorescence imaging, at 2 µM; inhibition: stronger effect = higher value; nuclei count: measured here: cell number, toxicity.
Experiment [4] deals with Voltage-gated potassium channel subunit beta-2 (Rattus norvegicus) (UniProt P62483). Kind of experiment: KvBeta enzyme negative modulators, primary screen, biochemical, NADPH fluorescence (AID 622;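 active = fluorescence slope higher than the sample average by over 3 SD, cut at about -0.22 in these data, passing the limit was not always enough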;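 note: slope of raw intensity against log time taken from 70 to 1610 s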). As to conditions: recombinant KvBeta, 4-cyanobenzaldehyde reduction, at 10 µM, stronger effect = higher value.
Voltage-gated potassium channel subunit beta-2 (Rattus norvegicus), sequence (P62483 whole entry, looked up): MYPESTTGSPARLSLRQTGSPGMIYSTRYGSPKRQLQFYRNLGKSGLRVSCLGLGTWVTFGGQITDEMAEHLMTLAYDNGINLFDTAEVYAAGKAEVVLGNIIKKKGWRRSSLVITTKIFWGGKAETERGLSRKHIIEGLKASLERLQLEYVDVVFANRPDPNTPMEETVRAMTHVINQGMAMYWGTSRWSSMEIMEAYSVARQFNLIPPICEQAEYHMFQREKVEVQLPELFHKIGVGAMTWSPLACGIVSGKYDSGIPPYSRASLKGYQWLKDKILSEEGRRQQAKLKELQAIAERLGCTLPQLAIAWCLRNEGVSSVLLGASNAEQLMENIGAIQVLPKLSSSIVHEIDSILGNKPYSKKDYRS
The target is the same in experiment [5]. Kind of experiment: KvBeta positive modulators, primary screen, biochemical, NADPH fluorescence (AID 623;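 active = NADPH fluorescence slope more negative than the mean of all samples by about 3 SD, 99.7% confidence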;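 note: fluorescence intensity change per second fitted from 20 to 320 s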). The settings on record: Recombinant KvBeta, NADPH fluorescence decrease slope, 10 min; at 10 µM; stronger effect = lower value.
In experiment [6] the target is Alpha-2C adrenergic receptor (Homo sapiens) (UniProt P18825). Kind of experiment: modulators of alpha2C/GIRK thallium flux, primary screen, cell-based, HEK293 alpha2C/GIRK1/2 (AID 624;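 active = fluorescence slope after compound addition differing from the mean of all screened samples at 99.7% confidence, in either direction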;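 note: slope of fluorescence ratio to pre-addition baseline per second over 15 to 24 s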). As to conditions: thallium flux BTC fluorescence, at 10 µM, actives lie on both sides.
Alpha-2C adrenergic receptor (Homo sapiens), sequence (P18825 whole entry, looked up): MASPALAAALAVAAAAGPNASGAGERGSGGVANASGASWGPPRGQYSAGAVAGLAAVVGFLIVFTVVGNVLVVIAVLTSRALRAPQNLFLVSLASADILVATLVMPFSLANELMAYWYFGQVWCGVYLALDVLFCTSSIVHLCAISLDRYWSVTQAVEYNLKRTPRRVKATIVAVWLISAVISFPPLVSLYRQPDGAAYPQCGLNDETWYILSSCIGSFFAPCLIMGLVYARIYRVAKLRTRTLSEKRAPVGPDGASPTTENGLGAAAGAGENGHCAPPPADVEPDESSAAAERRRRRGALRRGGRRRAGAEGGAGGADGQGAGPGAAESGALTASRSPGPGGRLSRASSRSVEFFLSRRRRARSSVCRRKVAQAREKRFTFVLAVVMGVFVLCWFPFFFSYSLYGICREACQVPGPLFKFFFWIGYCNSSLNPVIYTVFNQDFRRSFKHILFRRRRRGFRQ
Experiment [7] is described as follows: inhibitors of Sendai virus-induced IRF3 signaling, primary screen, TLR/RLR signaling modifier project, cell-based, Sendai virus stimulus, luciferase, 10K MLSCN set (AID 602276;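 active = inhibition at or above 50% at 10 µM; inactive = inhibition below 50%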;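 note: firefly luciferase from ISG56 promoter only with Renilla not read in this screen; 0% = Sendai virus plus DMSO and 100% = medium plus DMSO without virus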). The settings on record: HEK293 RL24 IRF3 luciferase reporter, at 10 µM, stronger effect = higher value. A general note: A reporter such as luciferase makes a cellular process visible.
Experiment [8] in a line: inhibitors of poly I:C-induced TLR3 signaling, primary screen, cell-based, poly I:C stimulus, luciferase, 10K MLSCN set (AID 602277;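 active = inhibition of the reporter signal at or above 50%; inactive = inhibition below 50%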). As to conditions: HEK293-TLR3 RL24 IRF3 luciferase reporter, at 10 µM, stronger effect = higher value.

For orientation: inhibition means the drop in the measured response relative to a control, in per cent. On to `Cc1cc(C)cc(N2C(=O)CC(N3CCOCC3)C2=O)c1` (centres undefined), for which the cell count in experiment [1] came to 459. Further, the inhibition in experiment [1] was 3% (inactive); in experiment [3], 38.6% (inactive); in experiment [7], 13.8% (inactive); in experiment [8], 32.5% (inactive). Besides, in experiment [2], the inhibition of aggregation was -4.9% (inactive). The nuclei count in experiment [2] stood at 105%; in experiment [3], 98.8%. Moreover, the fluorescence slope in experiment [4] is -0.355 (inactive). For the same compound, the NADPH fluorescence slope in experiment [5] was 3e-05 (inactive). Moreover, the slope in experiment [6] was 0.00693 (inactive).
As to `O=c1cnnc(NCc2ccccc2)[nH]1`, the cell count in experiment [1] is 696. Moreover, the inhibition is -11.2% (inactive) in experiment [1], -32.9% (inactive) in experiment [3], 1.13% (inactive) in experiment [7] and 8.35% (inactive) in experiment [8]. Also, in experiment [2], the inhibition of aggregation was 9.3% (inactive). Also, the values for the nuclei count in experiment [2] and in experiment [3] were 99.5% and 105%, respectively. For the same compound, in experiment [4], the fluorescence slope was -0.418 (inactive). For the same compound, the NADPH fluorescence slope in experiment [5] is -2.6e-05 (inactive). In addition, the slope in experiment [6] was 0.00324 (inactive).
As for `Cc1cc(C(=O)NCCN2CCN(c3cccc(Cl)c3)CC2)n(-c2ccccc2)n1`, the cell count in experiment [1] worked out at 647. The inhibition in experiment [1] was 5.5% (inactive); in experiment [3], -50.5% (inactive); in experiment [7], 16.7% (inactive); in experiment [8], 35% (inactive). The inhibition of aggregation in experiment [2] is -25.2% (inactive). Also, the nuclei count in experiment [2] was 78.7%; in experiment [3], 108%. Also, the fluorescence slope in experiment [4] was -0.531 (inactive). Besides, the NADPH fluorescence slope in experiment [5] is -2.8e-05 (inactive). For the same compound, the slope in experiment [6] is 0.00538 (inactive).
On to `COc1ccc(CCNc2oc(COc3ccccc3Cl)nc2C#N)cc1OC`, for which, in experiment [1], the cell count amounted to 643. Further, the inhibition is 0.3% (inactive) in experiment [1], -24.6% (inactive) in experiment [3], 1.77% (inactive) in experiment [7] and -11% (inactive) in experiment [8]. In addition, the inhibition of aggregation in experiment [2] was -3% (inactive). The nuclei count was found to be 99.9% in experiment [2] and 109% in experiment [3]. Moreover, in experiment [4], the fluorescence slope was -0.462 (inactive). For the same compound, the NADPH fluorescence slope in experiment [5] is -5.7e-05 (inactive). The slope in experiment [6] was 0.00453 (inactive).
As to `COc1ccc(C2CC(c3ccco3)n3ncnc3N2)cc1` (centres undefined), the cell count in experiment [1] came to 458. Besides, the inhibition in experiment [1] was 6% (inactive); in experiment [3], -21.1% (inactive); in experiment [7], 9.66% (inactive); in experiment [8], 39.2% (inactive). Moreover, in experiment [2], the inhibition of aggregation is -19.3% (inactive). The nuclei count stood at 59.7% in experiment [2] and 96.4% in experiment [3]. The fluorescence slope in experiment [4] was -0.4 (inactive). The NADPH fluorescence slope in experiment [5] was -6.8e-05 (inactive). The slope in experiment [6] was 0.00517 (inactive).
Take `Cc1cccc(Nc2ncc3c(n2)CC(c2ccco2)CC3=O)c1` (centres undefined): the cell count in experiment [1] was found to be 386. For the same compound, the inhibition in experiment [1] was -1% (inactive); in experiment [3], -29% (inactive); in experiment [7] it was -2.61% (inactive); in experiment [8] it was -12.4% (inactive). Also, in experiment [2], the inhibition of aggregation was -7% (inactive). Besides, the nuclei count in experiment [2] amounted to 84.1%; in experiment [3], 187%. In experiment [4], the fluorescence slope is -0.378 (inactive). Moreover, the NADPH fluorescence slope in experiment [5] was -1.7e-05 (inactive). Besides, the slope in experiment [6] was 0.003 (inactive).
`O=C(Cn1ccc2ccccc2c1=O)Nc1ccc2c(c1)OCO2`: the cell count in experiment [1] was determined as 231. Moreover, the inhibition in experiment [1] was -1.8% (inactive); in experiment [3], 0% (inactive); in experiment [7] it was 0.207% (inactive); in experiment [8] it was -4.72% (inactive). Further, the inhibition of aggregation in experiment [2] is 1% (inactive). Further, the figures for the nuclei count in experiment [2] and in experiment [3] were 103% and 91.4%, respectively. In experiment [4], the fluorescence slope was -0.602 (inactive). In experiment [5], the NADPH fluorescence slope was -4.5e-05 (inactive). Moreover, the slope in experiment [6] is 0.00747 (inactive).
As for `COC(=O)[C@H](C)NC(=O)Nc1cc(OC)ccc1OC`, the cell count in experiment [1] was 572. Besides, the inhibition in experiment [1] was -15.2% (inactive); in experiment [3] it was -11% (inactive); in experiment [7], -3.29% (inactive); in experiment [8] it was -52% (inactive). For the same compound, the inhibition of aggregation in experiment [2] is -17.4% (inactive). In addition, the nuclei count in experiment [2] stood at 114%; in experiment [3], 103%. Also, in experiment [4], the fluorescence slope was -0.586 (inactive). In experiment [5], the NADPH fluorescence slope is 1.8e-05 (inactive). Also, the slope in experiment [6] is 0.00542 (inactive).
For `CCOc1cc(C(=O)N2CCN=C2SC)cc(OCC)c1OCC`, in experiment [1], the cell count is 227. The inhibition in experiment [1] was -4.9% (inactive); in experiment [3], -24.8% (inactive); in experiment [7], 15.5% (inactive); in experiment [8], 24.3% (inactive). Further, the inhibition of aggregation in experiment [2] was -39.5% (inactive). Besides, the nuclei count in experiment [2] came out at 109%; in experiment [3], 108%. In addition, the fluorescence slope in experiment [4] is -0.595 (inactive). Further, in experiment [5], the NADPH fluorescence slope was 4.6e-06 (inactive). In addition, the slope in experiment [6] was 0.00661 (inactive).
Take `COc1ccc(C(C(=O)NC2CCCCC2)N2CCC3(CC2)OCCO3)cc1` (centres undefined): the cell count in experiment [1] was found to be 953. The inhibition in experiment [1] is 1.8% (inactive); in experiment [3] it was -18.3% (inactive); in experiment [7], 31.2% (inactive); in experiment [8], 89.5% (active). Further, in experiment [2], the inhibition of aggregation is -42.7% (inactive). Moreover, the figures for the nuclei count in experiment [2] and in experiment [3] were 132% and 135%, respectively. The fluorescence slope in experiment [4] is -0.525 (inactive). The NADPH fluorescence slope in experiment [5] was -6.1e-05 (inactive). In experiment [6], the slope was 0.00579 (inactive).
On to `CC(=O)NC(Cc1c[nH]c2ccccc12)C(=O)OCC(=O)Nc1cc(C)on1` (centres undefined), for which, in experiment [1], the cell count came to 505. For the same compound, the inhibition is 9.6% (inactive) in experiment [1], -0.6% (inactive) in experiment [3], -5.34% (inactive) in experiment [7] and 8.03% (inactive) in experiment [8]. Moreover, in experiment [2], the inhibition of aggregation is 0.7% (inactive). Moreover, the nuclei count in experiment [2] was found to be 110%; in experiment [3], 97.6%. Besides, in experiment [4], the fluorescence slope is -0.376 (inactive). Moreover, in experiment [5], the NADPH fluorescence slope was 1.5e-05 (inactive). Besides, the slope in experiment [6] was 0.00598 (inactive).
With `O=C(Nc1ccccc1C(=O)N1CCOCC1)C1CCC(=O)N1C1CCCC1` (centres undefined), the cell count in experiment [1] was determined as 229. Moreover, the inhibition was 14.7% (inactive) in experiment [1], -48.2% (inactive) in experiment [3], 4.86% (inactive) in experiment [7] and 7.23% (inactive) in experiment [8]. For the same compound, the inhibition of aggregation in experiment [2] was 8.7% (inactive). Besides, the nuclei count in experiment [2] was found to be 79.1%; in experiment [3], 110%. Besides, the fluorescence slope in experiment [4] is -0.425 (inactive). In addition, the NADPH fluorescence slope in experiment [5] is -4.5e-05 (inactive). In addition, in experiment [6], the slope is 0.00481 (inactive).
`O=C(CCCCCN1C(=O)CCC1=O)NCc1ccccc1`: in experiment [1], the cell count was determined as 581. Moreover, the inhibition was -15.5% (inactive) in experiment [1], -64.5% (inactive) in experiment [3], 12.6% (inactive) in experiment [7] and 24.6% (inactive) in experiment [8]. Besides, in experiment [2], the inhibition of aggregation is -2% (inactive). Besides, the values for the nuclei count in experiment [2] and in experiment [3] were 106% and 105%, respectively. Moreover, the fluorescence slope in experiment [4] is -0.605 (inactive). Further, the NADPH fluorescence slope in experiment [5] is -4.8e-05 (inactive). Besides, the slope in experiment [6] was 0.00553 (inactive).
With `CC(=O)N1CCN=C1SCc1c(F)cccc1Cl`, the cell count in experiment [1] was found to be 509. Moreover, the inhibition in experiment [1] was 9.8% (inactive); in experiment [3], 9.3% (inactive); in experiment [7] it was -11.7% (inactive); in experiment [8], 4.78% (inactive). Besides, the inhibition of aggregation in experiment [2] is -12.4% (inactive). The nuclei count in experiment [2] is 110%; in experiment [3], 93.3%. In addition, the fluorescence slope in experiment [4] is -0.626 (inactive). The NADPH fluorescence slope in experiment [5] is 1.8e-05 (inactive). In experiment [6], the slope is 0.00565 (inactive).
